In the library only some 1.5% were active in any assay of this set; here they are far more common.
JMJD2C inh – blocks human GASC-1 demethylase activity; 330,000 tested, 0.069% active; GST-JMJD2C(1-420) H3K9me3 demethylation, DELFIA europium; AID 2099; inhibition, % at 2.35 µM;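 active = more than half of a compound's replicate wells show inhibition beyond 50%, single wells judged on their own value; inconclusive = some, but no more than half, of replicates pass 50% inhibition; inactive = no replicate passes 50% inhibition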;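 also: signal counts dimethyl H3K9 product captured on neutravidin plate; 0% = median of DMSO wells and 100% = 0.3 times that DMSO median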
Target sequence (Q9H3R0 1-420 limits assumed): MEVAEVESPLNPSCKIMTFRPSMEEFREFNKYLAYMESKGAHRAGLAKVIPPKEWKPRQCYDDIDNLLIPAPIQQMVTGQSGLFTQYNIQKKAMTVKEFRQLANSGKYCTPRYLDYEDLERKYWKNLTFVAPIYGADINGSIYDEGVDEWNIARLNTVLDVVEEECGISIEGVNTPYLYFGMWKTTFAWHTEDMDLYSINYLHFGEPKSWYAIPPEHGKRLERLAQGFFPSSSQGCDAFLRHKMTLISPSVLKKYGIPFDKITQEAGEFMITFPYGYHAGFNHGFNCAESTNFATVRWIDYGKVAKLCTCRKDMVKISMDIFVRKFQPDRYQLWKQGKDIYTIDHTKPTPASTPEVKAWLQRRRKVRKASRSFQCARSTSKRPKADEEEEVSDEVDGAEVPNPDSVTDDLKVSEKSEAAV
Efflux pump mplx – blocks antifungal efflux pumps in multiplex yeast assay. S. cerevisiae Candida pump triplex, Nile Red efflux. inhibition, % at 10 µM. 330,000 tested, 0.44% active. AID 485275;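 active = plate passing quality check with inhibition over a set limit, or well fluorescence over plate mean plus 4 SD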;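 also: Nile Red retained in pooled yeast measured as flow cytometry median fluorescence; 0% = buffer negative control and 100% = Enniatin B positive control; higher means more Nile Red kept so more efflux inhibition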
NLRP3 yeast inh – inhibitors of NALP3 inflammasome in yeast; inhibition, % at 10 µM; Yeast reconstituted NLRP3/ASC/caspase-1, beta-gal luminescence, 24 h; 330,000 tested, 0.39% active; AID 2825;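 active = inhibition of 50% or more; inactive = inhibition below 50%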;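 also: plate controls were induced DMSO wells for no effect and uninduced yeast grown without galactose for full effect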
PolyA inhibitor – yeast polyadenylation inhibition; 300,000 tested, 0.02% active; S. cerevisiae SKY197-pL101 polyadenylation reporter, beta-gal luminescence; efflux-impaired pdr1/pdr3 knockout yeast; score 100 = 6 SD above DMSO; activity score, % at 12 µM;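 active = lowest replicate activity score at least 50, where 100 means six control SD above control mean; inconclusive = lowest score under 50 but half or more replicates reach 50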;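 also: yeast exposed to compound for 9 h at 30 °C; higher score means more reporter readthrough which indicates perturbed polyadenylation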
HDAC3 inh – inhibitors of human histone deacetylase 3. recombinant HDAC3, fluorogenic peptide/trypsin coupled, fluorescence. inhibition, % at 8.3 µM. 320,000 tested, 0.15% active; in the data active = inhibition above about 26%, passing the limit was not always enough; inconclusive = no clear call, values can overlap the other calls
NALP1 inh – NALP1 inhibition. S. cerevisiae NALP1/ASC/caspase-1 growth, X-gal OD620, 72 h. inhibition, % at 10 µM. 280,000 tested, 0.61% active. AID 2071; in the data active = inhibition mostly above about 24%, no sharp cut-off; inactive = mostly below about 32%
Starred values were filed as active, the others as inactive; ? = inconclusive; . = not tested or not shown.

SMILES | JMJD2C inh | Efflux pump mplx | NLRP3 yeast inh | PolyA inhibitor | HDAC3 inh | NALP1 inh
CCCCCOc1ccc(Br)cc1CSC(=N)N | -8 | . | . | 11 | . | 52*
O=C(Nc1scc(-c2ccccc2)c1C(=O)O)c1ccccc1F | -2 | 0 | 29 | 2 | 1 | -5
COC(=O)C(C)Sc1n[nH]c(=S)s1 (centres undefined) | 0 | 0 | 18 | 10 | 31* | 7
COC(=O)c1ccccc1NC(=S)N(Cc1ccc2c(c1)OCO2)Cc1cc2ccc(C)cc2[nH]c1=O | -8 | 0 | 20 | 6 | -1 | 7
O=C(OC(c1ccc(NS(=O)(=O)c2ccccc2)cc1)(C(F)(F)F)C(F)(F)F)c1ccccc1 | 5 | 0 | 5 | 3 | 34* | 29
Cc1ccc(C)c(NC(=O)CN(C)C(=O)c2nn(C)c(=O)c3ccccc23)c1 | -4 | 0 | 11 | 10 | 1 | -12
O=C(Nc1cccc(S(=O)(=O)N2CCOCC2)c1)C1COc2ccccc2O1 (centres undefined) | . | . | 12 | . | . | .
O=C(CSc1nc2ccccc2c(=O)n1CCCN1CCOCC1)NC12CC3CC(CC(C3)C1)C2 | 2 | 0 | 10 | 1 | . | 34*
COc1cc(-c2noc(C)c2C(=O)NCCCN2CCOCC2)cc(OC)c1OC | 0 | 0 | 6 | . | -2 | .
CCCCCOc1ccc(/C(C)=N/NC2=NCCN2)cc1 | -16 | 0 | 3 | -2 | 4 | 17
CCN(CCN(C)C)C(=O)Cn1ncc2c1-c1cc(C)ccc1OC2 | -11 | 0 | 0 | -21 | 3 | 41*
CC(c1ccccc1F)n1cc(C(=O)NCCCc2nc3ccccc3[nH]2)nn1 (centres undefined) | 1 | 0 | 16 | 13 | 1 | -9
CCCN(CC(=O)Nc1ccccc1C)C(=O)c1ccc(C2SCCS2)cc1 | 4 | 0 | 6 | -4 | 80* | .
Clc1ccccc1CO/N=C1\CCCc2nonc21 | 5 | -1 | 23 | -23 | -3 | 43*
Cc1cc(S(=O)(=O)Nc2ccc(C(=O)NCC(c3ccccc3)N(C)C)cc2)ccc1F (centres undefined) | 1 | 0 | 8 | 18 | -5 | 29*
COc1ccc(CCNC(=O)/C=C/c2ccco2)cc1OC | -20 | 0 | 1 | 1 | 8 | -8
O=C(NC1CC1)c1cc2cc(Br)ccc2s1 | -4 | 0 | 21 | -11 | 0 | 30*
CC1CCN(C(=O)CCNC(=O)c2ccccc2Cl)CC1 | 6 | 0 | 14 | 6 | 3 | 0
Cn1c(O)c(N=NC(=O)c2ccco2)c2ccccc21 | -12 | 0 | 18 | -7 | 0 | 36*
Cc1ccccc1NC(=O)COC(=O)CC1CCCC1 | . | . | 23 | . | . | .
CC(CCc1ccccc1)NC(=O)COC(=O)C(CCC(N)=O)NC(=O)c1ccc(F)cc1 (centres undefined) | -7 | 0 | 17 | . | -2 | .
Cc1oc(-c2ccc(Cl)cc2)nc1CN1CCCC(C(=O)NC2CC2)C1 (centres undefined) | 0 | 0 | 5 | 5 | 0 | 11
CC1CCN(S(=O)(=O)c2ccc3ncn(CC(=O)N4CCN(C)CC4)c(=O)c3c2)CC1 | -5 | 0 | 3 | 3 | 0 | 21
COCCn1c(SCC(=O)NC2CC2)nc2ccccc21 | 3 | 0 | 15 | . | -8 | .
CCN(CC)c1ccc(C(=O)NNC(=O)CNC(=O)c2ccco2)cc1 | . | . | 4 | . | . | .
SMILES | JMJD2C inh | Efflux pump mplx | NLRP3 yeast inh | PolyA inhibitor | HDAC3 inh | NALP1 inh
CN1CCN(Cc2nc3ccccc3c(=O)n2Cc2nc(-c3cccc([N+](=O)[O-])c3)cs2)CC1 | . | . | 8 | . | . | 34*
Cc1cccc2cc(C#N)c(SCCN3CCCCC3)nc12 | 102* | 0 | -4 | 2 | 6 | .
CCCCNC(=O)NC1(C(F)(F)F)Oc2ccccc2O1 | 3 | 0 | 5 | -21 | -6 | 37*
O=C(NCC1CCCO1)c1ccc2c(c1)S(=O)(=O)c1ccccc1C2=O (centres undefined) | 1 | 0 | 10 | -6 | -2 | .
O=C(Cc1ccccc1)Nc1ccc2oc(=O)ccc2c1 | 4 | 0 | 10 | 4 | -1 | 36*
C[n+]1c2n(c3ccccc31)N=C(c1ccccc1)CS2 | 13 | 0 | 12 | 4 | 31* | -8
COc1ccccc1N(Cc1ccccc1)S(=O)(=O)c1cccc(C(=O)N2CCCCC2)c1 | 3 | 0 | 23 | . | -1 | .
O=C(NCc1ccccc1)c1cc(-c2cccs2)on1 | 3 | 0 | 37 | -15 | -3 | 28
O=c1c(-c2ccco2)[n+]([O-])c2ccccc2n1OCc1ccccc1 | -7 | 0 | 14 | -9 | 2 | 37*
Cc1ccc(S(=O)(=O)/N=c2\ccc(Cl)cn2C(F)F)cc1 | 6 | 0 | -5 | 0 | 7 | 38*
CCOC(=O)C(NS(=O)(=O)c1ccccc1)(C(F)(F)F)P(=O)(OCC(C)C)OCC(C)C (centres undefined) | -22 | 0 | 8 | -17 | -23 | 34*
O=C(Nc1cccc(F)c1)C1CCCN(S(=O)(=O)c2ccc(-n3cnnn3)cc2)C1 (centres undefined) | -7 | 0 | 12 | 4 | 0 | 5
COc1cccc(N2CCN(C(=O)c3ccc(=O)oc3)CC2C)c1 (centres undefined) | 12 | 0 | 6 | -11 | 1 | 40*
CCc1noc(C)c1C(=O)Nc1cc(C(F)(F)F)ccc1-n1cncn1 | -34 | 0 | 14 | -10 | -3 | .
CC(C)CC(COCc1ccc(Cl)cc1)N1CCN(C(=O)c2cccc(C(F)(F)F)c2)CCC1=O (centres undefined) | -10 | . | 12 | 2 | 17 | 20
C[C@H]1CN([C@@H](C)CO)C(=O)c2cccc(NC(=O)Nc3ccc(C(F)(F)F)cc3)c2O[C@@H]1CN(C)S(=O)(=O)c1ccc(Cl)cc1 | 19 | 1 | 15 | . | 34* | .
COc1ccc(-c2nnc(SCC(=O)N3CCCC3=O)n2N)cc1OC | -5 | 0 | 10 | . | 4 | .
Cc1cccc(N2C(=O)CSC23CCCCC3)c1 | 2 | 0 | 12 | -30 | 0 | 35*
O=C(Nc1ccc(F)cc1)c1cccc2c1C(=O)N(CC1CCCO1)C2 (centres undefined) | -8 | 0 | 27 | -12 | -3 | -6
Cc1ccc(N2CC(O)=C(c3nc4ccccc4c(=O)[nH]3)C2=N)cc1C | -3 | 0 | 40 | 17 | 1 | -4
C[C@H](CO)N1C[C@H](C)[C@@H](CN(C)Cc2ccc3c(c2)OCO3)Oc2ccc(NS(C)(=O)=O)cc2C1=O | -9 | 0 | 10 | . | 0 | .
Cc1[nH]n(-c2ccccc2)c(=O)c1C(C[N+](=O)[O-])c1ccc(F)cc1 (centres undefined) | -1 | 0 | 31 | -67 | -7 | 109*
O=c1c2ccccc2nc2n1C(CSc1ccc(Br)cc1)CN2 (centres undefined) | 2 | 0 | -7 | -8 | -5 | 31*
